CYP2C19 activ – cytochrome P450 2C19 (human) activation. P33261. recombinant CYP2C19, luciferin-H EGE luminescence; active compounds read high; 0 = fully inhibited enzyme, 1 = untreated enzyme. activation factor at 5 µM. 96,000 tested, under 10 active;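 active = activation factor of at least 2 at 5 µM in the primary screen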
CYP2C9 inhib – human CYP2C9 inhibition. P11712. CYP2C9 Supersomes, luciferin-H conversion, luminescence. inhibition, % at 5 µM. 96,000 tested, 20% active. AID 777;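 active = blocking of liver enzyme CYP2C9 beyond about 50% at 5 µM, limit read from the data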
Target sequence (P11712 whole entry, looked up): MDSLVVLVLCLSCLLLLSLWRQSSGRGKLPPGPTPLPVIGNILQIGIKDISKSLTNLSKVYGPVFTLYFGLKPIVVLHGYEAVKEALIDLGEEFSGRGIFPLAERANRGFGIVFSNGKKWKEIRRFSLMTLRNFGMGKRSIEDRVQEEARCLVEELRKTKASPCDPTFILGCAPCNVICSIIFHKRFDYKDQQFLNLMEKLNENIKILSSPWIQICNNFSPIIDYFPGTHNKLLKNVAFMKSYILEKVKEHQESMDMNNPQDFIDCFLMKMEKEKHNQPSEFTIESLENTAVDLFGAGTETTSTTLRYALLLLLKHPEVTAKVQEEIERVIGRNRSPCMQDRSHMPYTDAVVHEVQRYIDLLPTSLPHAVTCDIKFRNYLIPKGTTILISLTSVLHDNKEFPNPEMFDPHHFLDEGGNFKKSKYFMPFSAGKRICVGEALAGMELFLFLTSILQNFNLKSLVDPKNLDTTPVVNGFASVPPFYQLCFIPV
CYP2C19 inhib – inhibitors of human CYP2C19 | AID 778 | P33261 | 96,000 tested, 21% active | inhibition, % at 5 µM | CYP2C19 Supersomes, luciferin-H EGE luminescence, 30 min;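 active = CYP2C19 inhibition above a set limit at 5 µM in the primary screen, cut at about 50% in these data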
CYP2C9 act – increases human cytochrome P450 2C9 activity. P11712. recombinant CYP2C9, luciferin-H conversion, luminescence; active compounds read high; factor 1 = untreated enzyme, 0 = blocked. activation factor at 5 µM. 96,000 tested, 1.4% active. AID 1024;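 active = activation factor of 2 or more for CYP2C9 at a 5 µM dose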
Measles CPE – protection of cells from measles virus; 140,000 tested, 1.5% active; AID 841; protection (pct of control), % at 4 µM; Measles virus-infected cells, CPE protection, absorbance; in the data active = protection mostly above about 24%, no sharp cut-off; inactive = mostly below about 26%
Of the large screens only hits and unclear results are named; the others gave an inactive call. Shown are actives, neighbours in structure and some others; about 22% of the full set was active somewhere.

CCOC(=O)C1CCN(Cc2nc(-c3ccc(OC)c(OC)c3)no2)CC1	none
CCOC(=O)C(C)(C)Sc1nc2c(cnn2-c2ccc(Cl)cc2)c(=O)[nH]1	CYP2C9 inhib 75.8
CCN1CCc2c(C#N)c(N3CCCCC3)nc(N3CCOCC3)c2C1	CYP2C9 inhib 68
COc1ccsc1C(=O)N1CCN(Cc2ccc3c(c2)OCO3)CC1	CYP2C19 inhib 85.2
Cc1cc(C)c(S(=O)(=O)n2ccc(-c3ccc(OCCN(C)c4ccccn4)cc3)n2)c(C)c1	CYP2C9 inhib 57
COc1ccc2occ(NC(C)=O)c2c1	Measles CPE 42
O=S(=O)(c1ccc(F)cc1)n1ccc(-c2cccc(OCc3c(F)cccc3Cl)c2)n1	CYP2C9 inhib 88
Cc1occc1-c1nnc(SCc2nnc(-c3ccc(Cl)cc3)o2)n1C	none (no result: CYP2C19 activ, CYP2C9 inhib, CYP2C19 inhib, CYP2C9 act)
O=C(NCCCN1CCCC1=O)c1ccc(Cl)c(NS(=O)(=O)c2ccc(F)cc2)c1	none
Cc1nc(-c2ccc(NS(C)(=O)=O)cc2)cs1	none
Cc1ccc(NC(=O)COC(=O)C(CC(C)C)N2C(=O)C3CC=CCC3C2=O)c(C)c1 (centres undefined)	none (no result: CYP2C19 activ, CYP2C9 inhib, CYP2C19 inhib, CYP2C9 act)
Clc1ccccc1-c1nc2nc3ccccc3nc2n1-c1ccc2c(c1)OCO2	none (no result: CYP2C19 activ, CYP2C9 inhib, CYP2C19 inhib, CYP2C9 act)
O=C(NNC1=C(C(=O)C(F)(F)F)CCC1)c1cccc(Cl)c1	CYP2C9 inhib 91
N#Cc1c(NC(=O)CSc2nc(-c3ccco3)cc(C(F)(F)F)n2)sc2c1CCCC2	none
CCn1c(=O)n(CC(=O)Nc2cc(OC)ccc2OC)c(=O)c2ccccc21	none
C=CCNCCCOc1ccc(Cl)cc1Br	none (no result: CYP2C19 activ, CYP2C9 inhib, CYP2C19 inhib, CYP2C9 act)
Cc1cccc(C)c1NC(=O)c1sc(Cl)nc1C	none (no result: CYP2C19 activ, CYP2C9 inhib, CYP2C19 inhib, CYP2C9 act)
COc1ccc(-c2nc3c(n2O)CCCC3=O)cc1OC	Measles CPE 89
COC(=O)c1ccccc1NC(=O)CSc1nc(NC(=O)c2ccccc2)c2c(C)c(C)oc2n1	CYP2C9 inhib 87, CYP2C19 inhib 69
CC(/C=N/NC(=O)c1ccncc1)=C\c1ccccc1	CYP2C9 inhib 79, CYP2C19 inhib 81
CN1c2ccccc2C(O)=C(C(=S)Nc2ccc(Cl)cc2)S1(=O)=O	CYP2C9 inhib 97
CCOc1cc(CNn2cn[nH]c2=S)cc(Cl)c1OCc1ccccc1F	none (no result: CYP2C19 activ, CYP2C9 inhib, CYP2C19 inhib, CYP2C9 act)
Cc1cc(CSc2ccccc2)ccc1NC(=O)c1ccc(CN2CCOCC2)cc1	none (no result: CYP2C19 activ, CYP2C9 inhib, CYP2C19 inhib, CYP2C9 act)
Cc1cc(C)cc(C(=O)NCC(=O)OCC(=O)c2cc(C)n(CC(F)(F)F)c2C)c1	none (no result: CYP2C19 activ, CYP2C9 inhib, CYP2C19 inhib, CYP2C9 act)
COc1cc(C2SCC(=O)N2c2nnc(C34CC5CC(CC(C5)C3)C4)s2)cc(OC)c1OC (centres undefined)	none
Cc1sc(NC(=O)Cn2[nH]c(=O)c3ccccc3c2=O)nc1-c1ccccc1	none (no result: CYP2C19 activ, CYP2C9 inhib, CYP2C19 inhib, CYP2C9 act)
CCOC(=O)N1CCN(C(=O)CSc2nnc(-c3cccc(OC)c3)o2)CC1	CYP2C9 inhib 54.5
CCCCOc1ccc(S(=O)(=O)Nc2cc(OC)ccc2OC)cc1	CYP2C9 inhib 74, CYP2C19 inhib 86
CCCCNS(=O)(=O)c1ccc2nc(SCC(=O)c3ccccc3OC)[nH]c2c1	CYP2C9 inhib 93.9, CYP2C19 inhib 93.9
Cc1noc(NS(=O)(=O)c2ccc(NC(=O)CS(=O)(=O)c3ccccc3)cc2)c1C	CYP2C9 inhib 54
CCCn1c(SCC(=O)Nc2c(CC)cccc2CC)nnc1C(C)C	CYP2C19 inhib 57.7
COC(=O)Nc1nnc(-c2ccccc2Cl)s1	none
O=C(CN(c1ccc(F)cc1)S(=O)(=O)c1ccc2c(c1)OCCO2)NCc1cccnc1	CYP2C9 inhib 84.0, CYP2C19 inhib 93.9
COc1cccc(C(=O)NCCC2=CCCCC2)c1	CYP2C19 inhib 93
Cc1ccc(-c2nnc(N(C)C(=O)c3cccnc3)s2)cc1	CYP2C9 inhib 86.3, CYP2C19 inhib 66.6
N#Cc1c(NCCCO)nc(NCc2ccccc2)c2c1CCN(Cc1ccccc1)C2	CYP2C9 inhib 100
CN1CCN(S(=O)(=O)c2ccc3ccccc3c2)CC1	CYP2C9 act 2.5
COc1cccc(-c2nc(CS(=O)CC(=O)NCc3ccccc3)c(C)o2)c1 (centres undefined)	CYP2C9 inhib 58, CYP2C19 inhib 54
O=C(NC(c1ccccc1)C(Cl)(Cl)Cl)c1ccccc1 (centres undefined)	none (no result: CYP2C19 activ, CYP2C9 inhib, CYP2C19 inhib, CYP2C9 act)
Nc1nc(SCC(=O)Nc2ccccc2Sc2ccccc2)n[nH]1	CYP2C9 inhib 51, CYP2C19 inhib 99
COC(=O)c1ccc(OC)c(CSc2nnc(COc3ccccc3)o2)c1	none
Clc1ccc(OCc2nnnn2-c2ccccc2)cc1	none (no result: CYP2C19 activ, CYP2C9 inhib, CYP2C19 inhib, CYP2C9 act)
COc1ccc(-c2nc(CSCC(=O)N3CCc4ccccc43)c(C)o2)cc1OC	none
N#CC(c1ccc(Cl)cc1)c1nc2ccccc2nc1C(F)(F)F (centres undefined)	CYP2C19 inhib 52.0
O=C(C1CCCN(S(=O)(=O)c2ccccc2[N+](=O)[O-])C1)N1CCN(c2ccccc2)CC1 (centres undefined)	none (no result: CYP2C19 activ, CYP2C9 inhib, CYP2C19 inhib, CYP2C9 act)
CCn1c2ccccc2c2cc(NC(C)=O)ccc21	CYP2C19 inhib 98
O=C(COC(=O)C1COc2ccccc2O1)NC(=O)NC1CCCCC1 (centres undefined)	none
CCCc1sc(N)nc1-c1ccc(C)cc1	none (no result: CYP2C19 activ, CYP2C9 inhib, CYP2C19 inhib, CYP2C9 act)
CCOC(=O)C1=NN(c2cccc(Cl)c2)C2=NC(C)=C(C(=O)OC)C(c3cccs3)N12 (centres undefined)	none (no result: CYP2C19 activ, CYP2C9 inhib, CYP2C19 inhib, CYP2C9 act)
CN(Cc1cccs1)C(=O)CSc1nnnn1C	none
CC(C)(C)NC(=O)Cn1c(=O)c(=O)n(Cc2ccccc2)c2ccc(Cl)cc21	none (no result: CYP2C19 activ, CYP2C9 inhib, CYP2C19 inhib, CYP2C9 act)
Oc1ccccc1N1CCN(c2ncccn2)CC1	CYP2C9 inhib 86, CYP2C19 inhib 84
COc1ccc(CNC(=O)C(c2ccco2)N(Cc2cccs2)C(=O)Cc2cccs2)cc1 (centres undefined)	none
CCn1c(SCC(=O)Nc2ccccc2C(=O)OC)nnc1-c1cccc(C)c1	CYP2C9 inhib 68, CYP2C19 inhib 99
O=C1NC(=S)SC1=C1CCCCCC1	none
Cc1ccc(-c2nnc(N(C)C(=O)c3cccnc3)s2)cn1	none
C=CCn1c(=S)[nH]c2ccc(Br)cc2c1=O	CYP2C19 inhib 62
COc1cccc(NC(=O)COC(=O)c2nc3nccc(C)n3n2)c1	Measles CPE 75.6
CCOCCCNC(=O)C(NC(=O)c1cnccn1)c1ccc(C)cc1 (centres undefined)	CYP2C19 inhib 59
O=C(c1cccc(Br)c1)N1CCN(C(=O)N2CCCCC2)CC1	CYP2C9 inhib 61, CYP2C19 inhib 77

Screens from PubChem BioAssay.
